Sampled rows, rich in hits. Any-hit rate of the full collection: about 1.4%.
AMA1-RON2 inh – disrupts binding of P. falciparum AMA1 to RON2 | Potency, µM (doses to about 58.2 µM), hits mostly inhibitors | AID 720542 | AlphaScreen AMA1-biotinylated RON2 peptide binding | hit rate 0.2% among 360,000; note: nearly all actives have a fitted effect of over 45% in size
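AMA1 (3D7) with his tag at 25 nM final met compounds first, then biotinylated RON2 peptide at 25 nM; detection used donor plus acceptor beads, 10 µg/mL apiece, read by AlphaScreen after 30 min at room temperature.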
AmpC no deterg – AmpC beta-lactamase inhibition without detergent. AmpC nitrocefin hydrolysis, absorbance 480 nm, 0.0001% Triton. AID 485341. Potency, µM (doses to about 57.1 µM), actives largely listed as inhibitors. hit rate 0.52% among 330,000. P00811; note: nearly all actives have a fitted effect of over 20% in size
Target sequence (P00811 whole entry, looked up): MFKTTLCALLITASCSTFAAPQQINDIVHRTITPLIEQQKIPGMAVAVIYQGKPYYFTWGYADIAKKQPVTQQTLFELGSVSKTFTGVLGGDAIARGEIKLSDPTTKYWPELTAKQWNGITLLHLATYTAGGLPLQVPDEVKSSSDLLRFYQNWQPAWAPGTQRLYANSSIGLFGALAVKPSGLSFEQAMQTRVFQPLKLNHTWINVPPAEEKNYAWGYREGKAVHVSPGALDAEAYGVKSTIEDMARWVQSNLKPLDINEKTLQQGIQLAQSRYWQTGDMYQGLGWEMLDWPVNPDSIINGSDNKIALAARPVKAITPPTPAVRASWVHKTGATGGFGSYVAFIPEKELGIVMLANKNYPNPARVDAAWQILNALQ
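AmpC (5.3 nM in the dispensed reagent) in 20 mM phosphate pH 7.0 with 0.01% (detergent screen) or 0.0001% Triton X-100 was preincubated with compounds for 15 min at room temperature. Nitrocefin was then added from an 800 uM solution, and hydrolysis was followed at 480 nm.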
AmpC inh detg – AmpC beta-lactamase inhibition with detergent present; P00811; AmpC hydrolysis of nitrocefin, absorbance 480 nm, 0.01% Triton; Potency, µM (top dose mostly 114 µM), most hits filed as inhibitors; hit rate 0.041% among 370,000; note: nearly all actives have a fitted effect of over 25% in size
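AmpC (5.3 nM in the dispensed reagent) in 20 mM phosphate pH 7.0 with 0.01% (detergent screen) or 0.0001% Triton X-100 was preincubated with compounds for 15 min at room temperature. Nitrocefin was then added from an 800 uM solution, and hydrolysis was followed at 480 nm.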
SARS PLpro yeast – blocks SARS-CoV papain-like protease in a yeast assay. S. cerevisiae expressing SARS-CoV PLpro, growth rescue. hit rate 0.19% among 330,000. Potency, µM (doses to about 32.9 µM), most hits filed as activators. AID 485353; calls by dose curve; note: nearly all actives have a fitted effect of over 55% in size
Vaccinia Venus – inhibitors of vaccinia virus (Venus reporter); Vaccinia virus Venus reporter expression, fluorescence; AID 720580; hit rate 0.46% among 330,000; Potency, µM (titrated, usually from 36.5 µM), hits mostly inhibitors; calls by dose curve; tested in A549 cells; note: nearly all actives have a fitted effect of over 30% in size
VACV mCherry inh – vaccinia inhibition (mCherry reporter); Vaccinia virus mCherry reporter infection, fluorescence; Potency, µM (highest dose often 36.5 µM), usual class: inhibitors; hit rate 0.63% among 310,000; AID 720579; calls by dose curve; tested in A549 cells; note: nearly all actives have a fitted effect of over 35% in size
Numbers stand for hits; . = inactive; ? = inconclusive; / = no result given; [ ] = remark or other dose. Unless noted, calls come from the whole dose curve; as a rule, active = well fitted curve in the direction sought with a large enough effect; inconclusive = small, poorly fitted or top-dose-only effect, or another doubt; inactive = no such curve, though single readings can be large; an effect the other way counts as inactive or inconclusive.

SMILES | AMA1-RON2 inh | AmpC no deterg | AmpC inh detg | SARS PLpro yeast | Vaccinia Venus | VACV mCherry inh
COc1ccc(/C=N/NC(=O)c2ccc(Br)o2)cc1Cn1cc([N+](=O)[O-])cn1 | . | . | . | . | . | .
Cc1ccc(C(=O)Nc2cnn(-c3ccc(C(=O)NCc4nc(-c5ccccc5)n[nH]4)cc3)c2)c(C)c1 | / | / | / | / | . | .
COc1cc(=O)n2c(c1C(=O)N(C)Cc1nccs1)CCN(Cc1cccc(F)c1F)CC2 | / | / | / | / | . | .
COc1cccc(CNC(=O)c2c(OC)cc(=O)n3c2CCN(C(=O)c2ccoc2C)CC3)c1 | / | / | / | / | . | .
CC(C)c1ccc(C2=NC(c3ccncc3)=Nc3ccc(F)cc3N2)cc1 | / | / | . | / | . | .
O=C1CC(C(=O)Nc2ccc(C(=O)N3CCOCC3)cc2)C2(CCCCC2)O1 (stereo not drawn) | . | 5µM | . | . | . | /
COC(=O)c1ccccc1NC1=C/C(=N\S(=O)(=O)c2ccc(C(=O)O)cc2)c2ccccc2C1=O | ? | . | . | . | ? | 25µM
Nc1ncnc2c1ncn2[C@@H]1O[C@H](CO)[C@@H](O)[C@@H]1O | . | / | / | / | . | ?
Cc1ccccc1-n1c(-c2csc(C)c2C)n[nH]c1=S | . | 22µM | ? | . | ? | .
C=CCNc1nnc(Sc2ncccc2[N+](=O)[O-])s1 | . | . | . | . | ? | 10µM
CCOc1ccc(-c2c(C(=O)N/N=C/c3cccc(Br)c3)nnn2-c2nonc2N)cc1 | . | 16µM | . | . | / | /
CCc1cccc(OCC(=O)Nc2ccc(S(=O)(=O)Nc3ccccn3)cc2)c1 | . | 10µM | . | . | . | .
CC1(C)N=C(N)N=C(N)N1CCCCc1ccccc1 | . | / | / | / | 1µM | 0.71µM
COc1ccc(-c2cc(C)cc3c2OC(CNC(=O)/C=C/c2ccncc2)C3)nn1 (stereo not drawn) | / | / | / | / | . | .
CCCc1c(C(=O)N/N=C(\C)c2ccc(O)cc2)nnn1-c1nonc1N | . | . | . | . | / | /
CCOc1ccccc1CNC(=O)C1CCN(c2nnc(C)c3c(C)n(-c4ccc(C)cc4)nc23)CC1 | . | . | . | . | 11µM | 11µM
CN(C)c1ccc(C=c2c3ccccc3n3c2cc(-c2ccc(Cl)cc2)[n+]3C)cc1 | 18µM | / | / | / | . | .
CCOC(=O)c1sc2nc(-c3ccco3)c3c(c2c1N)CC(C)(C)OC3 | . | . | . | . | 13µM | 10µM
Cc1cc(C)cc(C(=O)NCc2nc(-c3cccc(NC(=O)c4ccccn4)c3)oc2C)c1 | / | / | / | / | . | .
COc1ccccc1NC(=O)NNC(=O)c1cc2ccccc2cc1O | . | . | . | . | / | /
C[n+]1cccc(Br)c1 | / | / | / | / | . | .
Cc1ccc(-n2nc3c(N4CCC(C(=O)NCc5ccccc5Cl)CC4)nnc(C)c3c2C)cc1 | / | / | . | / | 10µM | ?
O=C(NCCSc1c(-c2ccc(Br)cc2)[nH]c2ccccc12)c1ccc(S(=O)(=O)N2CCOCC2)cc1 | / | / | . | / | . | .
CC1CCN(Cc2c(C(=O)N/N=C/c3ccccc3O)nnn2-c2nonc2N)CC1 | . | . | ? | . | ? | 2µM
Cc1ccc(S(=O)(=O)/N=C2\C=C(Nc3ccc(O)cc3)C(=O)c3ccccc32)cc1 | 20µM | . | / | . | 2.2µM | 5µM
SMILES | AMA1-RON2 inh | AmpC no deterg | AmpC inh detg | SARS PLpro yeast | Vaccinia Venus | VACV mCherry inh
c1ccc(C2Nc3ccccc3-c3nc4ccccc4n32)cc1 (stereo not drawn) | . | . | . | . | / | /
CCOc1ccc(CNC(=O)C2CCN(c3nnc(C)c4c(C)n(-c5ccc(C)cc5)nc34)CC2)cc1 | . | . | . | . | / | /
CCOc1ccc(C(=O)N2CCN(Cc3cc(=O)n4nc(-c5ccccc5Cl)sc4n3)CC2)cc1 | / | / | . | / | . | .
Nc1nc(Cl)nc2c1ncn2C1CC(O)C(CO)O1 (stereo not drawn) | . | . | . | / | ? | 2.5µM
O=C1Nc2ccccc2/C1=C/c1cnc[nH]1 | . | . | ? | . | / | /
Cn1cnc([N+](=O)[O-])c1Sc1nc(N)nc2c1ncn2Cc1ccccc1 | . | / | / | / | ? | 13µM
O=C(N/N=C(\c1ccccc1)c1cccnc1)c1ccc(O)cc1 | . | . | . | . | . | .
C=C1C=C(C(F)F)n2ncc(C(=O)N3CCCCC3)c2N1 | / | / | / | / | . | .
CCOc1ccc(N2C(=O)/C(=C/c3ccco3)C(=O)NC2=S)cc1 | 4µM | 13µM | ? | . | / | /
COC(=O)c1ccccc1NC1=C/C(=N\S(=O)(=O)c2cccs2)c2ccccc2C1=O | 3.2µM | . | . | . | ? | ?
OCCN1CCN(Cc2ccc3c(c2)CN(Cc2cc4ccccc4o2)CCO3)CC1 | / | / | / | / | . | .
O=[N+]([O-])/C=C/c1cn(Cc2ccc(F)cc2)c2ccccc12 | . | 18µM | ? | . | . | ?
CN(C)c1ccc(-[n+]2c(-c3ccccc3)cc(-c3ccccc3)cc2-c2ccccc2)cc1 | . | . | . | . | ? | .
CCCCC#Cc1ccc(C(=O)NNC(=O)Nc2cc(Cl)cc(Cl)c2)o1 | . | 14µM | . | . | / | /
Cc1ccc2nc(SCC(=O)NCC3Cc4cc(-c5ncccc5C)ccc4O3)[nH]c2c1 (stereo not drawn) | / | / | / | / | . | .
Clc1ccc(C2=NNC(=NCc3ccccc3)SC2)cc1 | . | . | . | . | . | ?
COc1cc(N(C)C)ccc1C=c1c2ccccc2n2c1cc(-c1ccccc1)[n+]2C | 13µM | / | / | / | . | .
COc1cc(C=c2c3ccccc3n3c2cc(-c2ccccc2)[n+]3C)cc(OC)c1OC | ? | / | / | / | . | .
Cn1c(SSc2ccc(-c3cccnc3)n2C)ccc1-c1cccnc1 | . | / | / | / | ? | 13µM
CN(N=O)c1ccc(/C=C/c2ccnc3ccccc23)cc1 | / | / | / | / | . | .
Fc1ccc(C2=NNC(=NCc3ccccc3)SC2)cc1F | . | 18µM | . | . | . | .
COc1ccccc1CCNC(=O)C1CCN(c2nnc(C)c3c(C)n(-c4ccc(C)cc4)nc23)CC1 | . | . | . | . | 10µM | 14µM
Nc1c2c(nc3sc4c(c13)CCCCC4)CCCC2 | .[11.6 µM] | . | ? | . | 10µM | ?
COc1ccc(OCCn2c(=N)n(CCO)c3ccccc32)cc1 | . | . | . | . | . | .
COc1ccc2c(c1)/C(=C/c1cnc[nH]1)C(=O)N2 | . | . | ? | . | 7.1µM | 3.5µM
CCCCn1cnc2c(SCc3ccc([N+](=O)[O-])cc3)nc(N)nc21 | . | / | / | / | ? | 4µM
O=C(NCCCN1CCN(c2ccc(F)cc2)CC1)c1cc2c(Cl)nc3ccccc3c2s1 | / | / | . | / | ? | .
O=C(NNC(=S)NC(=O)c1ccccc1[N+](=O)[O-])c1ccccc1O | 0.71µM | . | . | . | . | .
CN(CCO)C(=O)c1cn(C2CCN(Cc3cccc(C(F)(F)F)c3)CC2)nn1 | / | / | / | / | . | .

Assay outcomes from PubChem BioAssay.
